# Source: PubChem
# This excerpt belongs to a sample that is enriched for hits.
# Pf Dd2 inh: inhibitors of Plasmodium falciparum Dd2 growth. Potency, µM (titrated, usually from 28.9 µM), actives largely listed as inhibitors. actives 4.3% (n = 120,000). AID 1347417. P. falciparum Dd2 growth, SYBR Green, 72 h; active = well fitted inhibition curve with a large enough effect; note: nearly all actives have a fitted effect of over 65% in size
#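 Readout: SYBR Green fluorescence, 485 nm excitation, 535 nm emission, after ~16 h lysis at 37C. Before that, Dd2-infected red cells (2.5% hematocrit) grew 72 h with compound, 29 uM top final concentration.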
# Hits are given with their value; - = inactive; [ ] = dose if it differs, or a comment.
SMILES,Pf Dd2 inh
COc1ccccc1C1C=C(c2ccc(F)cc2)Nc2nc(-c3ccc(Cl)cc3)nn21 (stereo not drawn),11µM
COc1cc(Cl)c(C)cc1NC(=O)c1cn(C2CCCC2)c(=O)c2c1c1ccccc1n2C,-
COc1ccc(CN2CCC3(CC2)OC(=O)N(Cc2ccccc2C#N)C3(C)c2ccccc2)cc1O (stereo not drawn),-
CNc1nc(C(=O)N2CCC(c3nccn3Cc3ccncc3)CC2)cs1,-
COc1ccc(NC(=O)C2=NO[C@@H]3CN(c4cccnc4)C[C@H]23)cc1,-
COc1cc(NC(=O)CSc2nc3ccccc3nc2Cc2ccccc2OC)cc(OC)c1,-
COC(=O)c1cc(N2CCC(C(C)N3CCN(C)CC3)CC2)ncn1 (stereo not drawn),-
Cc1nc(-c2c3n(c(=O)n(Cc4ccccc4C(F)(F)F)c2=O)CCCCC3)no1,-
CCOC(=O)Cn1c(-c2cccs2)cc2cc(Cl)ccc21,-
O=[S+]([O-])(c1ccccc1)N1CC2(COCCN(CC3CC3)C2)C1,-
Cc1nc2n(c1C(=O)NCCc1ccccc1)CCC(Nc1cccnc1)C2 (stereo not drawn),-
COc1ccccc1CNc1nc2ccccc2c2nc(-c3cccnc3)nn12,-
CCOC(=O)C1=C(C)N=C2SC=C(CC(=O)Nc3ccc(C)c(C)c3)N2C1c1cccc(OC)c1 (stereo not drawn),8.9µM
O=C(Nc1ccc(F)c(F)c1)C1CCCN1S(=O)(=O)c1cccc2nsnc12 (stereo not drawn),11µM
COc1ccc(-c2nnc(SCC(=O)N3CCCCC3)o2)cc1,-
O=C(NC1CCCCC1)c1ccc2c(c1)sc1nc(-c3ccccc3)cn12,-
COc1ccc(C(=O)N[C@@H]2CN(c3ncccn3)C[C@H]2CO)cc1F,-
COCCNC(=O)[C@H]1C[C@H](Oc2ccccc2)CN1Cc1ccncc1,-
Cc1nc(-c2c3n(c(=O)n(CC(=O)NCCCc4ccccc4)c2=O)CCCC3)no1,-
CC(Sc1nc(=O)cc(N)n1CCc1ccccc1)C(=O)Nc1ccccc1C#N (stereo not drawn),11µM
COc1ccc(-c2cn3c(n2)sc2cc(C(=O)Nc4cccc(OC)c4)ccc23)cc1,-
CCCCN(CCCC)CCNC(=O)CN1C(=O)CSc2ccc(S(=O)(=O)N3CCCCC3)cc21,-
O=C(Cc1ccc(F)cc1)N1CCC[C@H]1c1nc(-c2ccccc2Cl)no1,-
CN(C)Cc1cc(CC2(NCc3ccc4c(c3)OCO4)COC2)no1,-
COc1cccc(NC(=O)c2cnc(-c3ccc(C)cc3)nc2-c2ccncc2)c1,-
SMILES,Pf Dd2 inh
CC(C)c1ccc(CNC(=O)c2noc(-c3ccc4c(c3)OCO4)n2)cc1,-
O=C(C1CCN(c2nc(-c3ccccc3)nc3c2CCC3)CC1)N1CCNCC1,12.6µM
COCC(=O)N1CC[C@H](c2nnc(C(C)(C)C)o2)C1,-
COC(=O)[C@@H]1Cc2c([nH]c3ccccc23)[C@H]2C[C@H](NCCO)C[C@@H](c3ccccc3)N21,-
Cn1nccc1C(=O)N1CCC(Oc2cccnc2)C1 (stereo not drawn),-
O=C(Nc1cccc(F)c1)N1CCc2c(c3ccccc3n2CC2CC2)C1,-
CCN(CC)CC(=O)N1CCC(C(=O)Nc2ccc(-c3nc4ccccc4o3)cc2)CC1,10µM
CCOC(=O)C1=C(CNCc2ccccc2)NC(=O)NC1c1ccc(C)cc1 (stereo not drawn),10µM
C=CCn1c(-c2ccc(F)cc2)cn2cc(C(=O)N(C)CCO)nc2c1=O,-
Nc1cc(=O)nc(SCC(=O)Nc2ccc(F)cc2)n1CCc1ccccc1,-
O=C1Cc2cc(S(=O)(=O)Nc3cccc(C(F)(F)F)c3)cc3c2N1CCC3,-
Cc1ccc(NC(=O)N2C[C@@H](F)C[C@H]2C(=O)N2CCCCC2)c(C)c1,-
CN(Cc1cccc(C(F)(F)F)c1)C(=O)c1ccc(F)cc1,11.2µM
CCCNC(=O)N1C[C@@H](Oc2ccccc2)C[C@@H]1C(=O)NCCOC,-
CCOc1ccc(-c2cn3c(n2)sc2cc(C(=O)NCCCN(CC)CC)ccc23)cc1,2.8µM
COC[C@H]1C[C@@H](NC(=O)c2ccc(C(F)(F)F)cc2)[C@H](O)[C@@H]1O,-
COc1ccc(CCNC(=O)CC2CCOCC2)cc1OC,-
COc1cc(=O)n2c(c1C(=O)Nc1ccc(F)c(Cl)c1)CCCC2,-
COc1ccc2c(c1)CN(Cc1ccccc1Cl)CC[C@H]1COC(=O)N21,11µM
COc1ccc(N2CCN(c3nc(C(=O)NCc4ccc(C)cc4)cs3)CC2)cc1,-
COc1cccc(CC(=O)N2CCCC(c3nc(C4CCOCC4)no3)C2)c1 (stereo not drawn),-
Cc1cn2nnc(C(=O)N3CCC(C(=O)NC4CCCCC4)CC3)c2c(=O)[nH]1,-
Cc1noc(C)c1-c1cc(-c2ccccc2F)cn2cncc12,7.08µM
O=C(C1CC(=O)N(c2n[nH]c3cccc(F)c23)C1)N1CCSCC1 (stereo not drawn),-
O=C(Cc1ccc(F)cc1)N1CC2CC(C1)[C@H]1CCCC(=O)N1C2 (stereo partly drawn),-
Cc1nc2cccnc2n1CC1CCCN(S(=O)(=O)c2ccc(C(C)C)cc2)C1 (stereo not drawn),-
